PubChem BioAssay
The source made the active and inactive calls.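 Rule for the calls, unless noted: active = compound raises insulin release from rat beta cells at 5 mM glucose, no numeric limit stated; inactive = the rest.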

Legend:
[1] = Wnt pathway potentiators raising nuclear beta-catenin – imaging, WNT3A-conditioned medium, mouse C2C12, NPC library, primary screen (AID 1117326; in the data active = nuclear beta-catenin stimulation mostly above about 4.2%, no sharp cut-off; inactive = mostly below about 10%); settings: stronger effect = higher value
[2] = stimulators of insulin release from INS-1E, primary screen, cell-based, 5 mM glucose, NPC library (AID 1117329); settings: rat INS-1E insulin secretion, at 10 µM, stronger effect = higher value
[3] = inhibition of endothelial tube formation, primary screen, imaging, VEGF stimulated, CD31 staining, tube area, NPC library (AID 1117340;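 active = compound that reduces growth-factor-driven endothelial tube area in a mixed cell culture, no cutoff stated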); settings: VEGF-stimulated ADSC/ECFC co-culture, at 10 µM, stronger effect = higher value
[4] = GLP1 release stimulators, primary, NCI-H716, NPC library (AID 1117341;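 active = compound raises GLP1 secretion from the human gut endocrine cells, with no numeric limit stated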); settings: NCI-H716 cells, at 10 µM, stronger effect = higher value
[5] = growth inhibition of GSK3B-pretreated HCT116 cells – cell-based, CellTiter-Glo, 0.2 to 20 µM (AID 1117336;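 active = compounds lowering colon cancer cell viability after pretreatment blocking the GSK3B kinase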); settings: HCT116 viability after GSK3B inhibitor, at 20 µM, stronger effect = higher value
[6] = HCT116 colon cancer cell growth inhibition, primary screen, CellTiter-Glo luminescence, NPC library (AID 1117342;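 active = compounds that lower survival of HCT116 colon cancer cells in the luminescence readout, no numeric limit stated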); settings: at 20 µM (top of the series)
[7] = reduced SW480 viability measured with CellTiter-Glo, NPC library, primary (AID 1117343;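 active = compounds that lower viability of the colon cancer cells in the luminescence readout, with no numeric limit stated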); settings: CellTiter-Glo luminescence; at 20 µM (top of the series) unless noted
[8] = NPC library primary testing for decreased DLD-1 cell viability via CellTiter-Glo (AID 1117346;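 active = compounds that lower survival of DLD-1 colon cancer cells in the luminescence readout, no cutoff given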); settings: DLD-1 viability, CellTiter-Glo luminescence; at 20 µM (top of the series)
[9] = biological target: 6-phosphogluconate dehydrogenase, decarboxylating (Homo sapiens) (UniProt P52209); experiment: inhibition of human phosphogluconate dehydrogenase – biochemical, recombinant enzyme, NADPH absorbance, primary screen (AID 1159550;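 active = at least 20% inhibition of 6-phosphogluconate dehydrogenase activity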); settings: recombinant 6PGD, NADPH absorbance 341 nm; at 10 µM; stronger effect = higher value
[10] = EMT-state selective cytotoxicity in co-culture – imaging, PC-3E GFP, TEM4-18 mCherry, primary screen (AID 1345086;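 active = compounds killing one labelled cell type while sparing the other, by normalised counts and ratio limits, not self-fluorescent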;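 note: cells exposed to compound for 72 h before imaging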;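 for red/green cell ratio (normalised): normalised mesenchymal count divided by normalised epithelial count so high means epithelial killing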); settings: PC-3E GFP / TEM4-18 mCherry co-culture, imaging cell counts, at 1 µM
[11] = viability loss with induced miR-34 in A549 – imaging, A549 dox-inducible miR-34, nuclei and caspase counts, primary screen (AID 1347080;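 active = compounds whose cell count with miR-34 switched on is under 0.7 times the count with it off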); settings: A549 miR-34 inducible, Hoechst nuclei count, 48 h
[12] = galactose survival enhancers in mitochondrial complex I cybrids – cell-based, galactose medium, ATP luminescence, primary screen (AID 1645843;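 active = z-score of at least 1.8 in each of two replicates, scored against plate mean and spread of sample wells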;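 note: positive z means more ATP and so rescue of galactose-driven cybrid death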); settings: complex I mutant cybrid cells, 72 h, stronger effect = higher value
[13] = growth inhibition, single agents and combos, ICB984, cell-based, cisplatin or BGB combos, synergistic combos for chromothripsis tumors (AID 1671451; call rule not given here;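 note: cells exposed for 96 hours before readout; 0% = vehicle DMSO and 100% = killing by high DMSO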); settings: ICB984 medulloblastoma cells, drug combinations, stronger effect = higher value
[14] = MELAS cybrid and Rieske KO viability enhancers – cell-based, MELAS cybrids, Rieske KO mouse fibroblasts, CellTiter-Glo, primary screen (AID 1508586;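 active = mean z-score across replicates of 1.96 or higher in either the MELAS or the Rieske mutant cell line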;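 note: z relative to plate mean and SD of compound and empty wells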); settings: low glucose
[15] = biological target: Mitogen-activated protein kinase 7 (Homo sapiens) (UniProt Q13164); experiment: Gal4-ERK5 driven luciferase induction – cell-based, HTS, primary screen (AID 1508626;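 active = luciferase signal above three times the same-plate solvent-only control wells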;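 note: luciferase driven by Gal4-ERK5 fusion binding five Gal4 sites before minimal TATA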); settings: HeLa Gal4-ERK5 transactivation, 18 h, at 5 µM, stronger effect = higher value
[16] = compounds altering viability of human ES cells (AID 493140; call rule not given here;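 note: cells exposed to compounds for four days before counting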); settings: human embryonic stem cell survival screen; stronger effect = higher value
[17] = biological target: NAD(+) hydrolase SARM1 (Homo sapiens) (UniProt Q6SZW1); experiment: blocking NAD cleavage by SARM1 SAM-TIR – cell lysate, NAD-Glo luminescence (AID 1508614;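 active = compound whose remaining NAD level is above about 45 nM, limit read from the data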;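 note: higher remaining NAD means stronger inhibition of SARM1 NADase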); settings: SAM-TIR HEK293T lysate NADase, at 1 µM, stronger effect = higher value
[18] = stronger effect = lower value, cell number ratio, induced over uninduced
[19] = measured here: relative caspase fold change +Dox/-Dox
[20] = measured here: total cells with miR-34 induction, stronger effect = lower value
[21] = measured here: total cells without miR-34 induction

Mitogen-activated protein kinase 7 (Homo sapiens), sequence (Q13164 whole entry, looked up, the tested form may be a part): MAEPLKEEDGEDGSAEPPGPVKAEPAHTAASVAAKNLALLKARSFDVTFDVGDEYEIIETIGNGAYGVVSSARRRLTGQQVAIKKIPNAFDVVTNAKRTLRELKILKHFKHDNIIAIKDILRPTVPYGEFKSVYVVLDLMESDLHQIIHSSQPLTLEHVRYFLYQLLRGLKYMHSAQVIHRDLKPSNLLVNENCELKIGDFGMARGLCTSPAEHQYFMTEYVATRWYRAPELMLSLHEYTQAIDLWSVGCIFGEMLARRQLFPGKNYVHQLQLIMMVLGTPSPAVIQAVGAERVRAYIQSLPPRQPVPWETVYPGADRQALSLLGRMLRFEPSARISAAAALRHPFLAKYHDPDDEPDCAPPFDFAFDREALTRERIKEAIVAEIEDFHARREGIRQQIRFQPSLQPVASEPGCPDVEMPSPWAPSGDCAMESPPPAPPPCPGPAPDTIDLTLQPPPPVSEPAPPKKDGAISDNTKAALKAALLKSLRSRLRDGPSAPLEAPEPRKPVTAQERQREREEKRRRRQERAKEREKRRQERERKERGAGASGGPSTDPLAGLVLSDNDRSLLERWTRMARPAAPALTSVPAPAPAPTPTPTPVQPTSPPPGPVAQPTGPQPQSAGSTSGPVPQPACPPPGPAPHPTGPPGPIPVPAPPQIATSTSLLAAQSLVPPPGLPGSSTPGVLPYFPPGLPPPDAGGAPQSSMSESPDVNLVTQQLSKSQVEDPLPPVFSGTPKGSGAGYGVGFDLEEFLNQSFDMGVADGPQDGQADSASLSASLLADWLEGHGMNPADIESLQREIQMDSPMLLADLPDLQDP
NAD(+) hydrolase SARM1 (Homo sapiens), sequence (Q6SZW1 whole entry, looked up): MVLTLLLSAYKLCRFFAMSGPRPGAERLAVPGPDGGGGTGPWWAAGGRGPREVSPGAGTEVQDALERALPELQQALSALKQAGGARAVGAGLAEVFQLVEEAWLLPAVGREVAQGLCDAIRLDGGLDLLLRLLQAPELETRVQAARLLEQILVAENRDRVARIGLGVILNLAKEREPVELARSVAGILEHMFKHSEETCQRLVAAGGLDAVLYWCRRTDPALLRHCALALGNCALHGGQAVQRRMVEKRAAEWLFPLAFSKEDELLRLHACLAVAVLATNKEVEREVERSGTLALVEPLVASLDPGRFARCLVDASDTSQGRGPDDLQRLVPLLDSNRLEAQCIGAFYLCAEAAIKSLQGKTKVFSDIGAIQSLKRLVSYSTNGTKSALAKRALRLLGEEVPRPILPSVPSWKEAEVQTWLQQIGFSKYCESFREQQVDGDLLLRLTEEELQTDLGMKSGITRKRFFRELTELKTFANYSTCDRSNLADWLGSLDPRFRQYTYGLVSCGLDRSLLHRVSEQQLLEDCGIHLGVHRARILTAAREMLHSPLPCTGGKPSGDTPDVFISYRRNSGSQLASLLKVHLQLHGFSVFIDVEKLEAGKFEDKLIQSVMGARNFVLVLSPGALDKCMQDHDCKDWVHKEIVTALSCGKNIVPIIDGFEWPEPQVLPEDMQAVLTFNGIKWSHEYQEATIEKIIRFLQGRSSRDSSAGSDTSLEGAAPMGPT
6-phosphogluconate dehydrogenase, decarboxylating (Homo sapiens), sequence (P52209 whole entry, looked up): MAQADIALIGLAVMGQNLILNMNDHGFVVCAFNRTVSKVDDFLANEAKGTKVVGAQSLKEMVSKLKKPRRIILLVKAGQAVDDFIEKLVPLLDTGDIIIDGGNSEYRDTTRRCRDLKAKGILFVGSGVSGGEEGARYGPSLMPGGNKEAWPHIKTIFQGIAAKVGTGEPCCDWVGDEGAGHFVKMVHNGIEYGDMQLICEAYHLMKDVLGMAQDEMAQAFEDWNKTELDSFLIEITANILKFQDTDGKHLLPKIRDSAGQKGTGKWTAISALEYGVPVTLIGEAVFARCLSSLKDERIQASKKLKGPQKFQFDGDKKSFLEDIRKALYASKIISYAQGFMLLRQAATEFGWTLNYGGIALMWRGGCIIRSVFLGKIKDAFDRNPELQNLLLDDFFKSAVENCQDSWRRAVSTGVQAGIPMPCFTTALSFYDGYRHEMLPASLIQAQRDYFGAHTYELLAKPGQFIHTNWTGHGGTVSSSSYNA

CCOc1cc(NC(C)=O)ccc1C(=O)OC
nuclear beta-catenin stimulation ([1]; at 10 µM): 2.6% (inactive) | nuclear beta-catenin stimulation ([1]; stimulation, at 2 µM): 2% | insulin secretion stimulation [2]: 4.4% (inactive) | tube area decrease [3]: 11.7% (inactive) | GLP1 secretion stimulation [4]: 0.3% (inactive)

CCCn1cnc2c1c(=O)n(CCCCC(C)=O)c(=O)n2C
nuclear beta-catenin stimulation ([1]; at 10 µM): 6.6% (inactive) | nuclear beta-catenin stimulation ([1]; stimulation, at 2 µM): -0.2% | insulin secretion stimulation [2]: -1.25% (inactive) | viability decrease [5]: 14.1% (inactive) | GLP1 secretion stimulation [4]: -4.5% (inactive) | inhibition of viability [6]: 20.6% (inactive) | viability decrease (inhibition) [7]: -2.8% (inactive) | viability decrease (inhibition) [8]: 19.6% (inactive) | inhibition [9]: -7.06% (inactive) | red/green cell ratio (normalised) ([10]; actives lie on both sides, counts scaled to control wells, 1 = unselective): 0.84 (inactive) | normalised cell number ([10]; measured here: epithelial PC-3E GFP cell survival): 1.14 | normalised cell number ([10]; measured here: mesenchymal TEM4-18 mCherry cell survival): 0.96 | fold change [11, 18]: 1.02 (inactive) | fold change [11, 19]: 0.994 | cell count [11, 20]: 10000 | cell count [11, 21]: 9790 | z-score [12]: 0.675 (inactive)

C[C@]12CCC(=O)C=C1CC[C@H]1[C@@H]3CC[C@](O)(C(=O)CO)[C@@]3(C)C[C@H](O)[C@@]12F
nuclear beta-catenin stimulation ([1]; at 10 µM): -2.1% (inactive) | nuclear beta-catenin stimulation ([1]; stimulation, at 2 µM): -2.1% | insulin secretion stimulation [2]: 0.3% (inactive) | viability decrease [5]: -81.6% (inactive) | tube area decrease [3]: 10.3% (inactive) | GLP1 secretion stimulation [4]: 0.3% (inactive) | inhibition of viability [6]: -8.17% (inactive) | viability decrease (inhibition) [7]: -20% (inactive) | viability decrease (inhibition) [8]: -2% (inactive)

Cc1ccc2nc(N)[nH]c(=O)c2c1Sc1ccncc1
nuclear beta-catenin stimulation ([1]; at 10 µM): 63.4% (active) | nuclear beta-catenin stimulation ([1]; stimulation, at 2 µM): 61.7% | insulin secretion stimulation [2]: 1.1% (inactive) | viability decrease [5]: 94.2% (active) | tube area decrease [3]: 50.9% (active) | GLP1 secretion stimulation [4]: 1.3% (inactive) | inhibition of viability [6]: 81.5% (active) | viability decrease (inhibition) [7]: 78.8% (active) | viability decrease (inhibition) [8]: 42.1% (inactive) | inhibition ([13]; BGB IC20 combo, at 0.005 µM): -27.9% | inhibition ([13]; BGB IC40 combo, at 0.005 µM): -29.4% | inhibition ([13]; BGB IC40 combo, at 0.05 µM): -15.3% | inhibition ([13]; at 0.5 µM): -23.3% (inactive) | inhibition ([13]; cisplatin combo, at 0.05 µM): -21.2% | inhibition ([13]; cisplatin combo, at 0.5 µM): -25.7% | inhibition ([13]; cisplatin combo, at 5 µM): -19.8% | inhibition ([13]; measured here: 5 uM single agent, at 5 µM): -37.5%

Cc1c(-c2ccc(O)cc2)n(Cc2ccc(OCCN3CCCCCC3)cc2)c2ccc(O)cc12
nuclear beta-catenin stimulation ([1]; at 10 µM): -3.3% (active) | nuclear beta-catenin stimulation ([1]; stimulation, at 2 µM): 44.5% | insulin secretion stimulation [2]: 4.3% (inactive) | viability decrease [5]: 99.8% (active) | inhibition of viability [6]: 99.7% (active) | viability decrease (inhibition) [7]: 102% (active) | viability decrease (inhibition) [8]: 101% (active) | fold change [11, 18]: 0.919 (inactive) | fold change [11, 19]: 0.888 | cell count [11, 20]: 6380 | cell count [11, 21]: 6940 | z-score ([14]; MELAS cybrid survival, CellTiter-Glo 48 h, stronger effect = higher value): -0.437 (inactive) | z-score ([14]; Rieske KO mouse fibroblast survival, CellTiter-Glo 72 h): 0.502

C#C[C@]1(OC(C)=O)CC[C@H]2[C@@H]3CCC4=C/C(=N/O)CC[C@@H]4[C@H]3CC[C@@]21CC
nuclear beta-catenin stimulation ([1]; at 10 µM): 3.7% (inactive) | nuclear beta-catenin stimulation ([1]; stimulation, at 2 µM): 2.1% | insulin secretion stimulation [2]: -0.2% (inactive) | viability decrease [5]: 98.8% (active) | tube area decrease [3]: 99% (active) | GLP1 secretion stimulation [4]: -2.6% (inactive) | inhibition of viability [6]: 99.1% (active) | viability decrease (inhibition) [7]: 102% (active) | viability decrease (inhibition) [8]: 101% (active) | luciferase signal [15]: 24 AU (inactive)

CC(=O)Oc1ccc2c(c1)CC[C@@H]1[C@@H]2CC[C@]2(C)[C@@H](O)CC[C@@H]12
nuclear beta-catenin stimulation ([1]; at 10 µM): 6.2% (inactive) | nuclear beta-catenin stimulation ([1]; stimulation, at 2 µM): 4.6% | insulin secretion stimulation [2]: 1.3% (inactive) | viability decrease [5]: 13.1% (inactive) | tube area decrease [3]: -71.2% (inactive) | GLP1 secretion stimulation [4]: 1.6% (inactive) | inhibition of viability [6]: 41.6% (inactive) | viability decrease (inhibition) [7]: 72.9% (active) | viability decrease (inhibition) [8]: 35.2% (inactive) | luciferase signal [15]: 36 AU (inactive)

c1ccc2ccccc2c1
nuclear beta-catenin stimulation ([1]; at 10 µM): 0.7% (inactive) | nuclear beta-catenin stimulation ([1]; stimulation, at 2 µM): 7.8% | insulin secretion stimulation [2]: 6.8% (inactive) | viability decrease [5]: 13.1% (inactive) | inhibition of viability [6]: 14.8% (inactive) | viability decrease (inhibition) [7]: -4.5% (inactive) | viability decrease (inhibition) [8]: 4.2% (inactive)

CC(C)Cn1cnc2c1c(=O)n(C)c(=O)n2C
nuclear beta-catenin stimulation ([1]; at 10 µM): 1.9% (inactive) | nuclear beta-catenin stimulation ([1]; stimulation, at 2 µM): -1.3% | insulin secretion stimulation [2]: 1.65% (inactive) | viability decrease [5]: 0% (inactive) | GLP1 secretion stimulation [4]: 3.4% (inactive) | inhibition of viability [6]: 31.9% (inactive) | viability decrease (inhibition) [7]: -1.5% (inactive) | viability decrease (inhibition) [8]: 11.3% (inactive)

CC1CCC(C(C)C)C(OC(=O)c2ccccc2O)C1 (stereo not given)
nuclear beta-catenin stimulation ([1]; at 10 µM): -1.1% (inactive) | nuclear beta-catenin stimulation ([1]; stimulation, at 2 µM): -2.6% | insulin secretion stimulation [2]: -1% (inactive) | GLP1 secretion stimulation [4]: -8.7% (inactive)

C[C@@H]1CCC[C@H](C)N1
survival [16]: 4.42 (inactive) | nuclear beta-catenin stimulation ([1]; at 10 µM): 1.3% (inactive) | nuclear beta-catenin stimulation ([1]; stimulation, at 2 µM): 1% | insulin secretion stimulation [2]: -1.2% (inactive) | viability decrease [5]: -2.8% (inactive) | tube area decrease [3]: 3.6% (inactive) | GLP1 secretion stimulation [4]: 0.5% (inactive) | inhibition of viability [6]: -4.9% (inactive) | viability decrease (inhibition) [7]: 6.2% (inactive) | viability decrease (inhibition) [8]: 2.2% (inactive)

CCCCCCCCCCCCCCCCCC[N+](C)(C)CCC[Si](OC)(OC)OC
nuclear beta-catenin stimulation ([1]; at 10 µM): -0.6% (inactive) | nuclear beta-catenin stimulation ([1]; stimulation, at 2 µM): -0.8% | insulin secretion stimulation [2]: -0.25% (inactive) | viability decrease [5]: 14.4% (inactive) | GLP1 secretion stimulation [4]: -3.1% (inactive) | inhibition of viability [6]: 12.9% (inactive) | viability decrease (inhibition) [7]: -2.9% (inactive) | viability decrease (inhibition) [8]: 1.7% (inactive)

CCCC(=O)O[C@]1(C(=O)CO)CC[C@H]2[C@@H]3CCC4=CC(=O)CC[C@]4(C)[C@H]3[C@@H](O)C[C@@]21C
nuclear beta-catenin stimulation ([1]; at 10 µM): 0.1% (inactive) | nuclear beta-catenin stimulation ([1]; stimulation, at 2 µM): 1.4% | insulin secretion stimulation [2]: 1.4% (inactive) | viability decrease [5]: -45.5% (inactive) | tube area decrease [3]: 18.3% (inactive) | GLP1 secretion stimulation [4]: 3.7% (inactive) | inhibition of viability [6]: 24.2% (inactive) | viability decrease (inhibition) [7]: 19.8% (inactive) | viability decrease (inhibition) [8]: 1% (inactive) | remaining NAD [17]: 10 nM (inactive) | luciferase signal [15]: 148 AU (inactive)

C[C@]12CC[C@@H]3c4ccc(O)cc4CC[C@H]3[C@@H]1CC[C@@H]2OC(=O)CCC1CCCC1
nuclear beta-catenin stimulation ([1]; at 10 µM): 28.4% (inactive) | nuclear beta-catenin stimulation ([1]; stimulation, at 2 µM): 2.5% | insulin secretion stimulation [2]: 0.5% (inactive) | viability decrease [5]: -8.5% (inactive) | tube area decrease [3]: 110% (active) | GLP1 secretion stimulation [4]: 3.6% (inactive) | inhibition of viability [6]: 6.73% (inactive) | viability decrease (inhibition) [7]: 27% (inactive) | viability decrease (inhibition) [8]: -23.3% (inactive) | remaining NAD [17]: 10 nM (inactive) | luciferase signal [15]: 84 AU (inactive)
